From PubChem BioAssay
Rows were chosen to be rich in hits. Some 1.2% of all compounds tested hit in one or more screens of this group.
miR122 inh – miR-122 inhibition in Huh7 cells. 340,000 tested, 0.3% active. Huh7 miR-122 Renilla luciferase sensor, 48 h; neutral wells = 0, positive control = 100. activation (reporter increase), % at 12.5 µM;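 active = mean replicate activation score at least 90 and every replicate individually at or above 90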;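 also: higher luciferase means less miR-122 activity so hits act as miR-122 inhibitors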
PglD inh – blocks C. jejuni PglD acetyltransferase activity | purified PglD enzyme, DTNB colorimetric CoA detection | inhibition, % at 12.5 µM | 360,000 tested, 0.098% active | AID 602405; in the data active = inhibition above about 16%, passing the limit was not always enough
C2C12 statin – suppression of simvastatin myotoxicity | 330,000 tested, 0.78% active | rescue of ATP level, % at 7.49 µM | C2C12 myotubes + simvastatin, ATP luminescence, 48 h; scaled: DMSO 0, geranylgeraniol control 100 | AID 602340;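 active = mean ATP rescue above about 67%, or every replicate alone reaching that limit, limit read from the data, passing the limit was not always enough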;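 also: myotubes were challenged with 10 µM simvastatin during compound exposure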
NSD2 HMT inh – NSD2 (human) methyltransferase inhibition. O96028. NSD2 peptide methylation, AlphaScreen, 120 min. inhibition, % at 12.5 µM. 310,000 tested, 0.54% active. AID 743445; in the data active = inhibition above about 50%
* marks the source's active call; other numbers are inactive results; . = no result shown; [ ] = dose if it differs, or a comment.

SMILES	miR122 inh	PglD inh	C2C12 statin	NSD2 HMT inh
COc1ccc(-c2noc(CCCC(=O)NCCc3ccccc3)n2)cc1OC	0	5	151*	-3
C[C@H]1CN([C@@H](C)CO)C(=O)c2cc(NC(=O)c3ccncc3)ccc2O[C@H]1CN(C)S(=O)(=O)c1ccccc1	5[16.7 µM]	1	12	.
O=C(C[C@H]1CC[C@H]2[C@@H](COC[C@@H](O)CN2C(=O)c2ccncc2)O1)NC1Cc2ccccc2C1	-5[16.7 µM]	-2	-5	.
Cc1cc(C)nc(N2CCCC(C(=O)NCc3cccs3)C2)n1 (configuration not stated)	-7	-4	127*	-4
O=C(COC(=O)c1cccs1)NCc1ccccc1	.	5	5	0
Cc1ccsc1C1Nc2ccc3ncccc3c2C2=C1C(=O)CC(C)(C)C2 (configuration not stated)	95*	3	32	-5
COc1ccc(NC(=O)N(C)C[C@@H]2OCCCC[C@@H](C)Oc3ccc(N(C)C)cc3C(=O)N([C@@H](C)CO)C[C@H]2C)cc1	-9[16.7 µM]	4	-19	.
COc1ccc(S(=O)(=O)Nc2ccc3c(c2)C(=O)N([C@@H](C)CO)C[C@@H](C)[C@H](CN(C)S(C)(=O)=O)O3)cc1	0[16.7 µM]	2	.	.
Cc1ccc(S(=O)(=O)N(C)C[C@H]2Oc3ccc(NC(=O)Nc4ccc(C(F)(F)F)cc4)cc3CC(=O)N([C@H](C)CO)C[C@H]2C)cc1	-6[16.7 µM]	4	-53	.
CS(=O)(=O)c1ccc(NS(=O)(=O)c2ccc3ccccc3c2)cc1	55	5	8	5
CCOc1cc(CNCCSc2nnnn2C)cc(Br)c1OCc1ccccc1F	-4	3	-25	3
CC(C)NC(=O)N(C)C[C@@H]1Oc2c(NC(=O)C3CCCCC3)cccc2C(=O)N([C@H](C)CO)C[C@H]1C	-1[16.7 µM]	-3	-11	.
C[C@H](CO)N1C[C@H](C)[C@@H](CN(C)Cc2ccc(Cl)c(Cl)c2)Oc2ccc(NS(C)(=O)=O)cc2CC1=O	1[16.7 µM]	-4	92*	.
COc1cc(C)c(C(C)C)cc1S(=O)(=O)NCCCn1ccnc1	14	7	114*	3
CCOC(=O)N1CCN(C(=O)c2ccc3c(=O)n(Cc4ccc(Cl)cc4)c(=S)[nH]c3c2)CC1	2	-4	82*	1
Cc1cccc(Nc2nnc(-c3ccc(C(=O)N4C[C@H]5C[C@H](C4)c4cccc(=O)n4C5)cc3)c3ccccc23)c1	-3	-9	114*	0
C[C@H](CO)N1C[C@H](C)[C@H](CN(C)C(=O)Nc2cccc3ccccc23)OCCCC[C@H](C)Oc2ccc(NS(=O)(=O)c3ccc(Cl)cc3)cc2C1=O	-8[16.7 µM]	10	135*	.
O=C(/C=C/c1ccc2c(c1)OCO2)NCCSCc1cccc(Cl)c1	115*	-5	.	-1
CC(C)(CNC(=S)NCCc1ccccc1)CNC(=S)NCCc1ccccc1	280*	-3	.	0
CCN1/C(=C\c2ccc3cc(C)ccc3[n+]2CC)Sc2cc(C)c(C)cc21	-7	4	-75	54*
COc1ccccc1NC(=O)C(Sc1ccccc1)c1ccccc1 (configuration not stated)	.	.	.	2
C[C@@H]1CN([C@@H](C)CO)C(=O)c2cc(C#C[C@@H](C)O)cnc2O[C@@H]1CN(C)C(=O)Nc1ccc(C(F)(F)F)cc1	.	.	-9	.
C[C@@H]1CN([C@H](C)CO)C(=O)c2cc(NC(=O)C3CCCCC3)ccc2O[C@@H](C)CCCCO[C@@H]1CN(C)S(=O)(=O)c1ccc(F)cc1	13[16.7 µM]	4	.	.
O=C(NCC[C@H]1CC[C@@H](NC(=O)c2cnccn2)[C@@H](CO)O1)c1ccc2c(c1)OCO2	.	2	1	.
C[C@@H]1CN([C@H](C)CO)C(=O)c2cccc(NC(=O)C3CC3)c2O[C@H]1CN(C)S(=O)(=O)c1ccc(F)cc1	-5[16.7 µM]	0	-23	.
SMILES	miR122 inh	PglD inh	C2C12 statin	NSD2 HMT inh
O=c1[nH]ncc2c3ccccc3n(Cc3ccccc3)c12	5	-5	108*	-3
O=C(C[C@@H]1C[C@H]2c3cc(NC(=O)Nc4ccccc4)ccc3O[C@H]2[C@H](CO)O1)NCc1ccccn1	4[16.7 µM]	-3	1	.
Cc1ccccc1OCCCC(=O)Nc1ccccc1C(F)(F)F	-3	-4	3	4
Cc1[nH]nc2c1C1(C(=O)N(Cc3ccc(Cl)cc3)c3ccccc31)C(C#N)=C(N)O2 (configuration not stated)	-1	-1	105*	-1
COc1cccc(NC(=O)Cn2c(=O)n(C)c(=O)c3sc4c(c32)COC(C)(C)C4)c1	-6	0	136*	-2
CCCc1nnc(N2C(=O)c3cccc4cccc(c34)C2=O)s1	-1	3	85*	-1
O=C(O)c1c2c(nc3ccc(S(=O)(=O)N4CCC(C(=O)NCc5ccccc5Cl)CC4)cc13)CCCC2	3	-85	77*	5
CCC(C)[C@H](NC(=O)Nc1ccc(C(C)=O)cc1)C(=O)OC (some centres not stated)	1	-2	93*	-2
C#CCOCCOCCOCCNc1nc(N2CCOCC2)nc(N2CCN(C(=O)CCCCCCCCCCNC(=O)[C@@H]([C@H](C)CC)n3cc(CCCCCN)nn3)CC2)n1	-7	-1	99*	.
CCN1/C(=C/c2ccc3cc(C)ccc3[n+]2CC)Sc2ccc3sccc3c21	3	.	-233	.
Cc1ccc(C)c(NS(=O)(=O)c2cc(C(=O)NCc3ccccn3)ccc2Cl)c1	75	-5	1	-1
